From PubChem BioAssay (NCATS)
Results filed as inconclusive are left out. A call without a number means that no potency is given here. Activity calls are given as the source filed them. The call rests on the fitted dose curve; in most records, active means well fitted curve in the direction sought with a large enough effect; inconclusive means small, poorly fitted or top-dose-only effect, or another doubt; inactive means no such curve, though single readings can be large; an effect the other way counts as inactive or inconclusive.

Columns and labels:
[1] = target: Flap endonuclease 1 (Homo sapiens) (UniProt P39748); assay: qHTS Validation Assay for the Inhibitors of Human Flap endonuclease 1 (FEN1) (AID 488816); conditions: FEN1 nuclease activity, fluorogenic DNA substrate; series mostly up to 57.1 µM
Procedure, shortened: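 Human FEN1 (10 nM) preincubated 15 min at room temperature with compounds, then flap DNA substrate added at 50 nM final. Fluorescence read at 0 and 15 min; concentration-response fitted with four-parameter Hill equation.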

[2] = target: Thioredoxin reductase 1, cytoplasmic (Rattus norvegicus) (UniProt O89049); assay: qHTS Assay for Inhibitors of Mammalian Selenoprotein Thioredoxin Reductase 1 (TrxR1) (AID 488773); conditions: purified TrxR1 enzyme activity; Potency: inhibition; series mostly up to 57.1 µM; further: nearly all actives have a fitted effect of over 40% in size; further: potency means the concentration at half of the fitted maximal effect
Procedure, shortened: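 Steps: enzyme (90 nM) plus NADPH (400 uM final), 5 min at ~22 deg C; compound added, 15 min; selenite (400 uM final) added; fluorescence followed for 8 min. Concentration-response curves derived from the normalized delta values.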

[3] = target: Chromobox protein homolog 1 (Homo sapiens) (UniProt P83916); assay: qHTS Validation Assay for Inhibitors of HP1-beta Chromodomain Interactions with Methylated Histone Tails (AID 488953); conditions: HP1-beta chromodomain / methylated histone peptide binding assay; series mostly up to 114 µM; further: nearly all actives have a fitted effect of over 50% in size; further: potency means the concentration at half of the fitted maximal effect
Procedure, shortened: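 Measured as loss of AlphaScreen luminescence from streptavidin donor and nickel acceptor beads (10 ug/mL final) bridging HP1-beta and biotin-H3(1-18)K9me3, each 50 nM. Compounds met the preassembled complex for 30 min at RT.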

[4] = target: M-phase phosphoprotein 8 (Homo sapiens) (UniProt Q99549); assay: qHTS Validation Assay for Inhibitors for MPP8 Chromodomain Interactions with Methylated Histone Tails (AID 488949); conditions: AlphaScreen MPP8 binding to H3K9me3 peptide; series mostly up to 114 µM; further: nearly all actives have a fitted effect of over 55% in size; further: potency means the concentration at half of the fitted maximal effect
Procedure, shortened: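 AlphaScreen proximity signal from streptavidin donor and Ni-chelate acceptor beads (10 ug/mL each) reported binding of MPP8 to trimethyl-K9 H3(1-18) peptide, both at 50 nM. The complex formed 30 min before a 30 min compound exposure at room temperature, in PBS pH 7.4.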

[5] = target: Methanococcus maripaludis chaperonin (MmCpn) (UniProt Q6LX38); assay: High-Throughput Screening for Modulators of Cytosolic Chaperonin Activity: MmCpn Primary Screen (AID 488978); conditions: Purified MmCpn ATPase activity, ADP HTRF detection, 10 min; series mostly up to 76.9 µM;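 further: 50 nM MmCpn enzyme hydrolysing 30 µM ATP at 37 °C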
Procedure, shortened: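 ATPase activity of 50 nM MmCpn was assayed with 30 uM ATP, 10 minutes at 37C, after a 5 min compound preincubation at room temperature. ADP production was read as HTRF emission at 590 and 665 nm.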

[6] = target: Transient receptor potential cation channel subfamily V member 1 (Homo sapiens) (UniProt Q8NER1); assay: HTS Assay for Compounds that Act as Enhancers of the Vanilloid Receptor 1 (AID 488979); conditions: TRPV1-expressing cells, enhancer of channel activity; series mostly up to 41.7 µM
Description: The transient receptor potential ion channel, family V, number 1, (TRPV1) is one of the most important molecular transducers of painful stimuli and a potential target for analgesic drug development. Although recent clinical trials with orthosteric antagonists have not produced a successful drug because of a hyperthermia side effect and their tendency to block thermal noxious pain, this ion channel is undeniably well placed in the pain pathway, and the idea of blocking pain signals before they enter the CNS is an excellent concept and of proven efficacy when TRPV1 agonists are used. We propose a new approach involving allosteric modulation to impose an activity-dependent constraint within the context of inflammation and tissue damage that would alter the responsiveness of the channel in a way that an orthosteric vanilloid antagonist cannot achieve. We believe that the allosteric modulator approach has not been explored for this target.
The main goal of this proposal is to identify additional, new, potent allosteric modulators of TRPV1 that can be used to investigate TRPV1 function. Our recent report provides evidence of proof of concept, but the compounds are just at the edge of utility in terms of potency. […] The question of whether they can be used as analgesic agents is complex, but if suitable compounds are identified then testing for analgesic properties will be conducted.
Upon TRPV1 activation in TRPV1 cells, the channel opens and extracellular cations flow through the channel into the cytosol. A calcium binding dye (Fluo-8) becomes fluorescent when bound to calcium. This dye is pre-loaded into cells and is used as a marker for calcium influx.
The amount of accumulated calcium is precisely quantified using the FDSS kinetic reader and the calcium dye.
For the HTS assay, freshly prepared cells are plated at a density of 2000/well in 3 ul medium in 1536-well plates and cultured overnight at 35.5C. Cells will be loaded with 1 ul of the homogeneous calcium dye (ABD Bioquest) at room temperature for 40 to 90 minutes. Plates will be loaded into the FDSS kinetic reader and a 1 sec / cycle for 10 second baseline signal will be measured. Compound library will then be added with a pintool at 23 nl and measured kinetically for 3 minutes. This portion of the read is considered the agonist portion of the screen. Following the 3 minutes of incubation, an on board pipettor will deliver 1 ul of capsaicin for a final concentration equal to the EC20. Signal will be measured kinetically for an additional 2 minutes. This portion of the read is considered the allosteric enhancer portion of the screen.
The FDSS reader has a standard filter set capable of measuring calcium bound Fluo-8 (ex=480 and em=520 nm).

[7] = target: D(1A) dopamine receptor (Homo sapiens) (UniProt P21728); assay: HTS Assay for Allosteric Agonists of the Human D1 Dopamine Receptor: Primary Screen for Agonists (AID 488981); conditions: Inducible HEK293 T-REx D1 cells, calcium-flux fluorescence, 180 s kinetic; series mostly up to 41.8 µM
Procedure, shortened: (§1)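 Tetracycline-induced HEK293 Trex D1 cells with forced coupling to calcium, loaded with no-wash calcium dye; kinetic fluorescence read 180 s after compound addition for agonism, then a further 180 s after an EC20 dopamine challenge for potentiation.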

[8] = target: D(1A) dopamine receptor (Homo sapiens) (UniProt P21728); assay: HTS Assay for Allosteric Agonists of the Human D1 Dopamine Receptor: Primary Screen for Potentiators (AID 488982); conditions: HEK293 T-REx D1 inducible cells, calcium flux, kinetic fluorescence; series mostly up to 8.37 µM; further: potency means the concentration at half of the fitted maximal effect
Procedure, shortened: as §1

[9] = target: D(1A) dopamine receptor (Homo sapiens) (UniProt P21728); assay: HTS Assay for Allosteric Agonists of the Human D1 Dopamine Receptor: Primary Screen for Antagonists (AID 488983); conditions: D1 receptor cell assay, antagonist mode, qHTS titration; series mostly up to 41.8 µM;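 further: calcium flux response to an EC80 dopamine challenge measured with no-wash dye; nearly all actives have a fitted effect of over 65% in size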; further: potency means the concentration at half of the fitted maximal effect
Procedure, shortened: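 Screening of inducible HEK293 T-REx D1 cells: compound first, EC80 dopamine 180 s later, each phase read kinetically for calcium over 180 s.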

[10] = target: Thyrotropin receptor (Homo sapiens) (UniProt P16473); assay: qHTS Assay for Antagonists of the Thyroid Stimulating Hormone Receptor (AID 488980); conditions: TSHR-expressing cells, cAMP antagonist read-out; series mostly up to 57.5 µM
Procedure, shortened: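 Inhibition of cAMP raised by EC80 TSH (4 nM final) was read by HTRF, with lysate cAMP competing against cAMP-d2 for cryptate antibody after 30 min at room temperature. The cells were transfected HEK293 held in phosphodiesterase inhibitor RO 20-1724 at 70 uM.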

Sequence of Thyrotropin receptor (Homo sapiens) (P16473 whole entry, looked up): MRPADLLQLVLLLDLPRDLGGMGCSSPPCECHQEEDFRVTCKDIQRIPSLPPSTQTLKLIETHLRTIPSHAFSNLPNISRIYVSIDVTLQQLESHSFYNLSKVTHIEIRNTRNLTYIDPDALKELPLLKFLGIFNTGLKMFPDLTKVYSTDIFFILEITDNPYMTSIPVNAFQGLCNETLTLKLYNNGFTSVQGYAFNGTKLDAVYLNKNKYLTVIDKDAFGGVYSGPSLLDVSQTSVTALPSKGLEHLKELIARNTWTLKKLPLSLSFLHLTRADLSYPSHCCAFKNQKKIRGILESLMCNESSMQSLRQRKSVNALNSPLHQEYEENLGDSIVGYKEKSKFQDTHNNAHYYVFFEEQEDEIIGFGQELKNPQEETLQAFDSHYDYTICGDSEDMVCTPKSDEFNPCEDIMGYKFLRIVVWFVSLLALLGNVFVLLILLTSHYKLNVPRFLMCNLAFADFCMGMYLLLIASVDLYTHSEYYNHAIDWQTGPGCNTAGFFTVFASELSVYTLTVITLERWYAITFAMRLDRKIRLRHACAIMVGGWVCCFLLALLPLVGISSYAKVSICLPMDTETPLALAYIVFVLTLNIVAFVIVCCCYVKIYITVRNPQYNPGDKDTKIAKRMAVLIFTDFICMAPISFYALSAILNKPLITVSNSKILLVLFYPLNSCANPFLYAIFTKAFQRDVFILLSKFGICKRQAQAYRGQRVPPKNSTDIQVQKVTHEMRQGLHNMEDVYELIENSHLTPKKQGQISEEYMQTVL
Sequence of Flap endonuclease 1 (Homo sapiens) (P39748 whole entry, looked up): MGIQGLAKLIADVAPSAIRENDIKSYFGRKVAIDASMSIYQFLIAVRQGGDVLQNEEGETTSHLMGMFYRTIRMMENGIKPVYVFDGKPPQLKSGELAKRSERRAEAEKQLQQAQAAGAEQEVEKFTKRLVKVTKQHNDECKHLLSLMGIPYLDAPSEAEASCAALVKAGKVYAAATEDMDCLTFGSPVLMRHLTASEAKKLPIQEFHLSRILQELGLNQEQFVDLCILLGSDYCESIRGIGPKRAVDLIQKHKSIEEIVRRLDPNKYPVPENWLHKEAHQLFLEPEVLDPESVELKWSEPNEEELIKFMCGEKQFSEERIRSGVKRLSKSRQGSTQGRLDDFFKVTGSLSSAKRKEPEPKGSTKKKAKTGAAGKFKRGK
Sequence of Transient receptor potential cation channel subfamily V member 1 (Homo sapiens) (Q8NER1 whole entry, looked up): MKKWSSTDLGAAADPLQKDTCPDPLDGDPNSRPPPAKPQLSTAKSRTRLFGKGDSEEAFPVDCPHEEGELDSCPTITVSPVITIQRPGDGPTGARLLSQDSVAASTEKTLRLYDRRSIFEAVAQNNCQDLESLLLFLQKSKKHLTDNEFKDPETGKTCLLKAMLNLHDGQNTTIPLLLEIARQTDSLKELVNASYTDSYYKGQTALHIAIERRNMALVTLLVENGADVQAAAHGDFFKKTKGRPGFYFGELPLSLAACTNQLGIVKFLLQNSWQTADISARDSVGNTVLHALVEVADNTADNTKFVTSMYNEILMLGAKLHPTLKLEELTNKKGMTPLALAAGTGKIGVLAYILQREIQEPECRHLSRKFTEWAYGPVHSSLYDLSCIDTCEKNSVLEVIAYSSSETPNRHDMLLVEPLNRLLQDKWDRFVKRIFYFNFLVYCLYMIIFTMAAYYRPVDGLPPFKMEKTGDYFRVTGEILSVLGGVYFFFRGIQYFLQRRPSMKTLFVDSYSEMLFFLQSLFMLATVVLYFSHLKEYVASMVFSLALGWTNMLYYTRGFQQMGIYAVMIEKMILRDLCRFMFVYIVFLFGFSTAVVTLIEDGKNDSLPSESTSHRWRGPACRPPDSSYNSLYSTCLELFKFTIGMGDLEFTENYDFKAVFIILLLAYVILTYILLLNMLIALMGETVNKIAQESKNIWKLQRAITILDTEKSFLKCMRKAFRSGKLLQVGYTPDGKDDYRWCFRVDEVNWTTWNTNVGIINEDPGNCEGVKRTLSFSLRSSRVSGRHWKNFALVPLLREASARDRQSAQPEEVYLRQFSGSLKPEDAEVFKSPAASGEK
Sequence of D(1A) dopamine receptor (Homo sapiens) (P21728 whole entry, looked up): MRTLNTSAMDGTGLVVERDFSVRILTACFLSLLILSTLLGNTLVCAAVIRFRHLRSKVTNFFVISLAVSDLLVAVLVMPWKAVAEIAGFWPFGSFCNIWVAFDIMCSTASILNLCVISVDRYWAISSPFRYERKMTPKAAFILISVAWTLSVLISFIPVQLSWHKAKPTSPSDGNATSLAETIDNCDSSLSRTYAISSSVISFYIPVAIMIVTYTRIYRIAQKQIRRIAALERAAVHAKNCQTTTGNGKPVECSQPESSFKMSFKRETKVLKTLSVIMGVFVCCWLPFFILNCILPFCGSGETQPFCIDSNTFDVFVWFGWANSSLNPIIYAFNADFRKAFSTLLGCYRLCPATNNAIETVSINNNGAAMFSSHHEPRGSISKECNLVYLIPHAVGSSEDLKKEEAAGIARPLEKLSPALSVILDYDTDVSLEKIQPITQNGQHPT
Sequence of Thioredoxin reductase 1, cytoplasmic (Rattus norvegicus) (O89049 whole entry, looked up): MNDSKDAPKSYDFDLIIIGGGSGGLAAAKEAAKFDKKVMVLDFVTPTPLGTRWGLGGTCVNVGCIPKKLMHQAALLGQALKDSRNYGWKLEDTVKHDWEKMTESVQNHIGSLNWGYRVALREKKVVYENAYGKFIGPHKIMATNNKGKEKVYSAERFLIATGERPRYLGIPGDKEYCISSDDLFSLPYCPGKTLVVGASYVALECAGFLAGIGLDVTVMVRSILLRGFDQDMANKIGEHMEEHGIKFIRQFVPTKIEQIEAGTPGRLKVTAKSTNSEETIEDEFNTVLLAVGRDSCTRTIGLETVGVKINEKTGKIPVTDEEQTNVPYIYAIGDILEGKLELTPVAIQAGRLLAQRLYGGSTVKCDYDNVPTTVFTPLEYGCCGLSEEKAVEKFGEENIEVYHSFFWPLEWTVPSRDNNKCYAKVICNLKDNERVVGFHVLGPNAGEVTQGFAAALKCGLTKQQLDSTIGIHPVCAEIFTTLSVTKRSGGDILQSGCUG
Sequence of Methanococcus maripaludis chaperonin (MmCpn) (Q6LX38 1-543): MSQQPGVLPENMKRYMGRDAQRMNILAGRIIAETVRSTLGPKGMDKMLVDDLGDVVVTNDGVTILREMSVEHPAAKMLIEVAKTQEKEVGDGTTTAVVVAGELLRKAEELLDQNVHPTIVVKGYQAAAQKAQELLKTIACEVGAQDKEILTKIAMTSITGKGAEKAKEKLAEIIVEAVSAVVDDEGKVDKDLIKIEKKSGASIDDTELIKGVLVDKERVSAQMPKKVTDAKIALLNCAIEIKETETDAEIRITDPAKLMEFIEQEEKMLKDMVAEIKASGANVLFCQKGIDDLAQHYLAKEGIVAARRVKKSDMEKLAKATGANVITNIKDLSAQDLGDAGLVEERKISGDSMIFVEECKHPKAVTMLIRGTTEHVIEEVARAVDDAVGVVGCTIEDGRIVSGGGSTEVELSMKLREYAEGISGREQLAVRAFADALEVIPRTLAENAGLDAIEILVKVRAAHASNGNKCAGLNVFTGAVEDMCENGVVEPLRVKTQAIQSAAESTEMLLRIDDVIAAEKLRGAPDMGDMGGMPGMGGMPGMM
Sequence of M-phase phosphoprotein 8 (Homo sapiens) (Q99549 whole entry, looked up): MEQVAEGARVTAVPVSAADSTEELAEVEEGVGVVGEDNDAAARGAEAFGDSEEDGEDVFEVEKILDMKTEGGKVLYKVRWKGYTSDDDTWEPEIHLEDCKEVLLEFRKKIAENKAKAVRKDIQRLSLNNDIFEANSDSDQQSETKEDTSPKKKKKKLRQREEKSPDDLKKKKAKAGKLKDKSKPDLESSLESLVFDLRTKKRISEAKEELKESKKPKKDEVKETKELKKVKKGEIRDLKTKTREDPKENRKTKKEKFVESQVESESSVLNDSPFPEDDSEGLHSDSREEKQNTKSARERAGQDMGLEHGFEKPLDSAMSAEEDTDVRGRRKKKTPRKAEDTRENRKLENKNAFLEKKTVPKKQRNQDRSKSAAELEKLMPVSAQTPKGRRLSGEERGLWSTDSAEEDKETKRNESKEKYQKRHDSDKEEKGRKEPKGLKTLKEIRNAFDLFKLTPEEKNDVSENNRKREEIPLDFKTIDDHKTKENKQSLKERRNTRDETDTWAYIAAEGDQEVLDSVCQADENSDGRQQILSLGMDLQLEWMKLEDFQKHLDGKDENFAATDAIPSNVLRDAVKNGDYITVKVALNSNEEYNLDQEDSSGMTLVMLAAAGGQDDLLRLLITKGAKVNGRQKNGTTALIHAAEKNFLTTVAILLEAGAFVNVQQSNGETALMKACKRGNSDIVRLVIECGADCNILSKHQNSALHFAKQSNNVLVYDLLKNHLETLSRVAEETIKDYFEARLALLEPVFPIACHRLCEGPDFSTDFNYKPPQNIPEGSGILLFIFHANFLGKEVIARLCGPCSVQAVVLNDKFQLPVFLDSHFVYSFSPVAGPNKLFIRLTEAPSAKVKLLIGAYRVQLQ
Sequence of Chromobox protein homolog 1 (Homo sapiens) (P83916 whole entry, looked up): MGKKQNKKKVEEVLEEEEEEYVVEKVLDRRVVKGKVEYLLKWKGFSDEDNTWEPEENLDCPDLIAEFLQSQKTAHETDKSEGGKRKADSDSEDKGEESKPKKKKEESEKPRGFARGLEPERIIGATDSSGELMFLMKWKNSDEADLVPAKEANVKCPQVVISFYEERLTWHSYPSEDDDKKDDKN

C[N+](C)(C)CCCCCCCCCC[N+](C)(C)C
outcome [1]: inactive

CCOC(=O)Nc1ccc(NCc2ccc(F)cc2)nc1N
Potency [2]: 10.6 µM (active) | outcome [1]: inactive | Potency [3]: 39.8 µM (active)

COC(=O)C1=CCCN(C)C1
Potency [2]: inactive | outcome [1]: inactive | Potency [4]: inactive | Potency [3]: inactive | outcome [5]: inactive | outcome [6]: inactive | outcome [7]: inactive | Potency [8]: inactive | Potency [9]: inactive

NC(=O)CN1CCCC1=O
Potency [2]: inactive | outcome [1]: inactive | Potency [4]: inactive | Potency [3]: inactive | outcome [5]: inactive | outcome [6]: inactive | outcome [7]: inactive | Potency [8]: inactive | Potency [9]: inactive

NC(N)=N/N=C/c1c(Cl)cccc1Cl
Potency [8]: inactive

CC[C@H]1CN2CCc3cc(OC)c(OC)cc3[C@@H]2C[C@@H]1C[C@H]1NCCc2cc(OC)c(OC)cc21
outcome [1]: inactive

CNC(=O)Oc1ccc2c(c1)[C@]1(C)CCN(C)[C@@H]1N2C
Potency [4]: inactive

COc1ccc(C(=O)N2CCCC2=O)cc1
Potency [2]: inactive | Potency [4]: inactive | Potency [3]: inactive | outcome [5]: inactive | outcome [6]: inactive | outcome [10]: inactive | outcome [7]: inactive | Potency [8]: inactive | Potency [9]: inactive

CC(N)C(=O)OC(C)(C)Cc1ccc(Cl)cc1 (centres undefined)
Potency [4]: inactive | outcome [6]: inactive | outcome [10]: inactive

CCCCCCCCC(=O)NCc1ccc(O)c(OC)c1
Potency [4]: inactive | outcome [10]: inactive

COC(=O)C1=C(C)NC(C)=C(C(=O)OC)C1c1ccccc1[N+](=O)[O-]
Potency [4]: 39.8 µM (active) | Potency [3]: 35.5 µM (active) | Potency [8]: 2.59 µM (active)

CN1C[C@H](C(=O)N[C@]2(C)O[C@@]3(O)[C@@H]4CCCN4C(=O)[C@H](Cc4ccccc4)N3C2=O)C[C@@H]2c3cccc4[nH]cc(c34)C[C@H]21
Potency [4]: inactive | Potency [8]: inactive | Potency [9]: 8.91 µM (active)

c1ccc2nc(N3CCNCC3)ccc2c1
Potency [4]: inactive | outcome [6]: inactive

O=C(O)c1nn(Cc2ccc(Cl)cc2Cl)c2ccccc12
Potency [2]: inactive | outcome [1]: inactive | Potency [4]: inactive | Potency [3]: inactive | outcome [5]: inactive | outcome [6]: inactive | outcome [10]: inactive | outcome [7]: inactive | Potency [8]: inactive | Potency [9]: inactive

O=C1CC2(CCCC2)CC(=O)N1CCCCN1CCN(c2ncccn2)CC1
Potency [3]: inactive

NC(N)=NC(=O)c1nc(Cl)c(N)nc1N
outcome [1]: inactive

Brc1c(NC2=NCCN2)ccc2nccnc12
Potency [2]: 16.8 µM (active) | outcome [1]: inactive

NC(N)=NCCC[C@H](N)C(=O)O
outcome [1]: inactive | Potency [3]: inactive

Cc1cc(C(C)(C)C)cc(C)c1CC1=NCCN1
Potency [4]: inactive
